# NTR1 agonist: activates human neurotensin receptor 1 | 330,000 tested, 0.17% active | NTR1-U2OS beta-arrestin-GFP spot imaging, agonist mode | activation, % at 20 µM;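 active = activation at or above 40% of the spot to cytoplasm intensity ratio, with at least 20 cells analyzed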;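 also: 0% = DMSO without peptide and 100% = 100 nM NTR1 peptide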
# ABHD5 PLIN5 PPI: ABHD5-PLIN5 protein interaction inhibition; 360,000 tested, 0.78% active; AID 602281; inhibition, % at 4 µM; Split G. princeps luciferase complementation, luminescence, 4 h;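 active = inhibition above the mean inhibition across every tested compound plus 3 SD, cut at about 22% in these data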;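 also: 0% = DMSO only wells and the 100% control is not disclosed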
# Beta2AR agonist: agonists of human beta-2 adrenergic receptor inducing internalization; P07550; Am2.2-beta2AR cells, FAP receptor internalization, flow cytometry; response, % (concentration not given with the values); 340,000 tested, 0.43% active; AID 504454;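 active = response above a set limit, near 3 SD of response in nonfluorescent compounds, cut at about 42% in these data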
# Target sequence (P07550 whole entry, looked up): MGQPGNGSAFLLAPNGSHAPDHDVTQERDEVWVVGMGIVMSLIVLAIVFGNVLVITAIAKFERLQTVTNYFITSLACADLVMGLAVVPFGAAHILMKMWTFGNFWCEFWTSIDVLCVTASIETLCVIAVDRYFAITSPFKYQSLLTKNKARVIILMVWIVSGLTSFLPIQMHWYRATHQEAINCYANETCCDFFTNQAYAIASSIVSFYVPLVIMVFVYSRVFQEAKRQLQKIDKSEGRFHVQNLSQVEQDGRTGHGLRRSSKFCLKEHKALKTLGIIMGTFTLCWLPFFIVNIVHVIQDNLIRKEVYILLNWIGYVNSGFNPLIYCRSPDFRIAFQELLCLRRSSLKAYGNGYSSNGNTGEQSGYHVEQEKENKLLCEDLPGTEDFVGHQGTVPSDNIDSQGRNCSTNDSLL
# Granule exo inh: lytic granule exocytosis inhibition; TALL-104 LAMP-1 surface exposure, flow cytometry; cells stimulated with thapsigargin and PMA; inhibition, % at 10 µM; 360,000 tested, 0.66% active; AID 651702;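 active = inhibition above about 55%, limit read from the data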
# m5-HT2A agonist: mouse HTR2A agonism via beta-arrestin recruitment; P35363; CHO-K1 mHTR2A beta-arrestin complementation, luminescence; percent of 30 µM serotonin response; activation, % at 7.6 µM; 360,000 tested, 0.66% active; AID 624169;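 active = activation above a run cutoff, the mean activation of all tested compounds plus 3 SD, cut at about 14% in these data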;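 also: 0% = plate median of compound wells and 100% = 30 µM serotonin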
# ABHD5 PLIN5 conf: confirmation of human ABHD5-PLIN5 interaction inhibitors. AID 651612. shares compounds with ABHD5 PLIN5 PPI. biochemical ABHD5-PLIN5 interaction, luminescence. 2,200 tested, 67% active. inhibition, % at 4 µM; in the data active = inhibition above about 23%;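 also: 0% = DMSO vehicle wells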
# HNF4 split-luc: counter-screen for ABHD5-PLIN5 inhibitors: HNF4 split-luciferase; shares compounds with ABHD5 PLIN5 PPI; HNF4 dimerization, luminescence, biochemical; inhibition, % at 4 µM; 2,200 tested, 77% active; AID 651674;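 active = mean inhibition across replicate wells exceeding the computed hit threshold, cut at about 13% in these data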;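 also: light from luciferase halves that rejoin when HNF4 fusion proteins dimerize; 0% = DMSO only wells and the 100% control is not given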
# The depositor's hits bear a star; x = no result shown. The list is not random: actives were taken first. Their share in the collection is about 2.3%.
SMILES,NTR1 agonist,ABHD5 PLIN5 PPI,Beta2AR agonist,Granule exo inh,m5-HT2A agonist,ABHD5 PLIN5 conf,HNF4 split-luc
O=C(c1cccnc1)N1CCN(Cc2cccc(Br)c2)CC1,0,24*,14,2,7,1,8
Cc1nc(NCc2ccco2)c2c(C)c(C)sc2n1,2,8,3,-3,-6,x,x
O=C(CN1C(=O)NC(Cc2ccccc2)C1=O)Nc1ccc(OC(F)F)cc1 (configuration not stated),-1,-8,-2,2,0,x,x
O=C(NCc1ccco1)c1cnn2c(C(F)(F)F)cc(-c3cccs3)nc12,4,24*,-18,6,-3,25*,47*
O=[N+]([O-])c1c(Nc2ccc(O)cc2)cc(Cl)c2nonc12,-4,58*,81*,-13,-11,83*,101*
Cc1cccnc1C1=NOC(Cc2ccccc2)C(=O)N1Cc1ccccc1F (configuration not stated),x,-7,x,-2,5,x,x
Cc1ccc(-c2cc(C(=O)NCCCN3CCOCC3)c3ccc(Cl)c(C)c3n2)cc1,4,15,29,-6,-2,x,x
CCc1nnc(NC(=O)c2nc(S(=O)(=O)Cc3ccccc3)ncc2Cl)s1,-1,34*,0,10,2,69*,48*
O=C(Nc1ccccc1O)/C(=C\c1ccccc1)NC(=O)c1ccccc1,2,8,7,4,2,x,x
Cc1ccc2nc(N(CCCN(C)C)C(=O)COc3ccc(Cl)cc3)sc2c1,5,26*,31,10,-10,16,0
O=C(C=Cc1ccco1)c1ccc2ccccc2c1,x,37*,-1,-2,1,64*,54*
CN(CC(=O)Nc1ccccc1C(F)(F)F)C(=O)c1ccc(-c2ccc(Cl)cc2)o1,2,0,-3,0,0,x,x
O=C(COC(=O)C1CC2CCCC(C1)C2=O)NNC(=O)c1ccc([N+](=O)[O-])cc1 (configuration not stated),0,-1,1,5,2,x,x
O=C(O)c1cccc(-c2ccc3c(c2)OCO3)c1,0,88*,0,2,0,2,4
Cc1ccccc1NC(=O)Cc1nc(COC(=O)c2ccc(S(C)(=O)=O)c([N+](=O)[O-])c2)cs1,23,27*,5,3,-1,35*,42*
Cc1ccc(NC(=O)CN2C(=O)N/C(=C/c3ccc(C)o3)C2=O)cc1,1,42*,3,19,2,46*,88*
CCCCCCCCCc1conc1C(=O)/C=C/c1ccco1,x,25*,x,11,-1,26*,21*
C=CCOc1ccc(C(=O)/C=C2/C(=O)Nc3ccccc32)cc1,2,67*,-1,13,7,72*,68*
CCN1C(=O)[C@H]2[C@@H](c3ccc(C(F)(F)F)cc3)N[C@]3(CCCN(Cc4ccccc4)C3=O)[C@H]2C1=O,x,-4,x,7,7,x,x
CCCCCCCCSC1=CC(=O)C(OC)=C(OC)C1=O,x,65*,x,114*,1,100*,104*
COc1cccc(NC(=O)COc2coc(CN3CCN(c4ccccc4)CC3)cc2=O)c1,1,25*,3,3,-1,7,1
CC(=O)N1CCOc2ccc(S(=O)(=O)NCC3CCC(C(=O)Nc4ccc(C)cn4)CC3)cc21 (configuration not stated),2,3,-6,-2,1,x,x
CCCCN(C=O)c1c(CC)nc2ccc(C(=O)N(C)Cc3ccco3)cn12,x,3,x,6,4,x,x
CCN(CC)C(=O)CSc1nc2ccccc2c(=O)n1OC(C)C,-1,24*,-1,2,-1,1,-2

# Screening data deposited in PubChem by several laboratories.
